NOD2 RIPK2 PPI = blocks binding of human NOD2 to RIPK2. O43353. 360,000 compounds, 0.38% hits. AID 624267. CHO BLA complementation NOD2-RIPK2, CCF4 ratio. inhibition, % at 4.98 µM; in the data active = inhibition above about 21%;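 note: 0% = vehicle only and 100% = reference blocker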
IDE cell activ = activators of human insulin-degrading enzyme in cells; P14735; HEK cells, FAbeta-B cleavage, fluorescence polarization; 0% vehicle, 100% cell-free pure enzyme wells; activation, % at 5.96 µM; 340,000 compounds, 0.073% hits; AID 493087;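 active = activation above the mean of all tested compounds plus 3 SD, set per screening campaign, cut at about 17% in these data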
TLR9-MyD88 inh = blocks human TLR9 binding to MyD88; inhibition, % at 4.98 µM; CHO BLA complementation TLR9-MyD88, CCF4 FRET ratio; 340,000 compounds, 0.21% hits; AID 504734; Q9NR96+Q99836;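 active = inhibition above the mean over all tested compounds plus 3 SD, cut at about 21% in these data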;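 note: 0% = DMSO only wells and 100% = clavulanate BLA inhibitor control wells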
TLR4 MyD88 comp = blocks binding of human TLR4 to MyD88; HeLa CL3-4 TLR4/MyD88 BLA complementation, FRET ratio; 200,000 compounds, 0.18% hits; AID 861; inhibition, % at 8.4 µM; O00206+Q99836; in the data active = inhibition above about 25%;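 note: 0% = vehicle and 100% = reference inhibitor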
IDE cell inh = cellular human IDE inhibition; 320,000 compounds, 0.41% hits; P14735; inhibition, % at 5.59 µM; HEK cells, FAbetaB cleavage, fluorescence polarization; AID 434962;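 active = percent inhibition above the average of all tested compounds plus 3 SD, set per screening campaign, cut at about 16% in these data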;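 note: IDE supplied by intact live HEK cells; FP after avidin binding of uncleaved biotin substrate so inhibition keeps polarization high; 0% = DMSO wells and 100% = 60 µM reference IDE inhibitor Ii1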
TLR9-MyD88 conf = TLR9-MyD88 interaction inhibition, confirmation; shares compounds with TLR9-MyD88 inh; inhibition, % at 4.98 µM; CHO TLR9/MyD88 BLA complementation, CCF4 FRET ratio; 680 compounds, 51% hits;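 active = mean inhibition across three repeats above about 21% taken from the earlier screen, limit read from the data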;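 note: blue over green emission ratio reports constitutive TLR9 MyD88 association via BLA complementation; 0% = DMSO vehicle wells and 100% = clavulanate BLA inhibitor wells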
BLA counter-1 = counter-screen for TLR9-MyD88 inhibitors: non-selective beta-lactamase inhibitors; shares compounds with TLR9-MyD88 inh; CHO-BLA cells, CCF4 FRET ratio, BLA reporter; inhibition, % at 4.98 µM; 680 compounds, 7% hits; AID 540251;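 active = mean inhibition above a 50% cutoff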;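 note: counterscreen of TLR9-MyD88 hits on CMV-driven BLA in CHO-K1 cells; 0% = DMSO alone and 100% = clavulanate blocking BLA; higher means less blue over green ratio so more BLA blockade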
TLR9 CHO cytotox = CHO cell toxicity counter-screen for TLR9-MyD88 inhibitors; TLR9-MyD88 CHO cells cytotoxicity, luminescence; 680 compounds, 39% hits; shares compounds with TLR9-MyD88 inh; inhibition, % at 4.98 µM; in the data active = inhibition above about 11%
NOD2 RIPK2 conf = NOD2-RIPK2 interaction inhibition confirmed; AID 624370; shares compounds with NOD2 RIPK2 PPI; CHO cells, NOD2-RIPK2 BLA complementation, CCF4 FRET; inhibition, % at 4.98 µM; 1,200 compounds, 70% hits;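 active = mean inhibition across replicates above a set limit taken from the earlier primary screen, cut at about 21% in these data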;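 note: 0% = DMSO-only wells and the high end = clavulanate BLA-blocked wells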
BLA counter-2 = NOD2-RIPK2 counterscreen BLA reporter activity. shares compounds with NOD2 RIPK2 PPI. CHO BLA reporter, CCF4 FRET ratio. inhibition, % at 4.98 µM. 1,200 compounds, 57% hits. AID 624371;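 active = mean inhibition above the low-control mean inhibition plus three low-control SD, cut at about 11% in these data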;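 note: 0% = DMSO only wells and 100% = clavulanate high control wells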
An asterisk follows results filed as active; / = not tested or not shown. Most compounds without a hit are left out; they make up all but 0.87% or so of the library.

SMILES | NOD2 RIPK2 PPI | IDE cell activ | TLR9-MyD88 inh | TLR4 MyD88 comp | IDE cell inh | TLR9-MyD88 conf | BLA counter-1 | TLR9 CHO cytotox | NOD2 RIPK2 conf | BLA counter-2
O=C(NC1CCCCC1)C(c1ccnc2ccccc12)n1c(=O)c(-c2ccco2)nc2ccccc21 (configuration not stated) | -5 | / | / | / | / | / | / | / | / | /
CCOc1ccc(S(=O)(=O)N(CC)CC(=O)NC2CCS(=O)(=O)C2)cc1 (configuration not stated) | 8 | 6 | -5 | / | 2 | / | / | / | / | /
O=C(c1ccccc1)c1ccccc1N1C(=O)C=CC1=O | 70* | -18 | 33* | / | 0 | 26* | 5 | 96* | 69* | 16*
COc1ccc(/C=C/C(=O)OCC(=O)NC2CCCC2)cc1OC | -5 | -1 | -6 | / | 1 | / | / | / | / | /
O=C(NCC1CCCO1)c1cc2nc(-c3ccco3)cc(C(F)(F)Cl)n2n1 (configuration not stated) | -10 | 8 | 4 | / | 8 | / | / | / | / | /
O=C(O)c1ccccc1C(=O)Nc1ccccc1 | 1 | -1 | -4 | 13 | -1 | / | / | / | / | /
C1=C(c2ccc(-c3ccccc3)cc2)Nc2ncnn2C1c1ccco1 (configuration not stated) | 39* | -136 | 27* | 1 | / | 7 | 1 | 2 | 5 | 3
CC(C)c1nnc(NC(=O)c2nc(S(=O)(=O)Cc3ccccc3)ncc2Cl)s1 | 26* | 2 | 22* | / | 8 | 20 | 19 | 29* | 37* | 24*
CC(C)CCN1C(=O)c2cccc3c(N)ccc(c23)C1=O | 70* | 54* | 55* | / | -22 | 33* | 29 | 1 | 64* | 70*
CCc1ccc(NC(=O)c2ccc3c(c2)C(=O)N(CCOC)C3Nc2ccc(CC)cc2)cc1 (configuration not stated) | 1 | 1 | -4 | -4 | 3 | / | / | / | / | /
C=CCSc1nnc(CCc2ccccc2)n1N | 13 | -2 | -1 | / | / | / | / | / | / | /
CCOC(=O)C1=C(CSc2nc(-c3ccccc3)ccc2C#N)OC(N)=C(C#N)C1c1ccccc1 (configuration not stated) | 36* | -1 | 32* | 19 | 6 | 6 | 6 | 20* | 25* | 25*
Cc1ccc(C2C=C(c3ccccc3)Nc3ncnn32)cc1 (configuration not stated) | 48* | 1 | 37* | / | 9 | 6 | 5 | 3 | 16 | 18*
O=C(CN1CCN(Cc2ccccc2Cl)CC1)N/N=C/C=C\c1ccccc1[N+](=O)[O-] | 8 | -6 | -4 | 2 | 10 | / | / | / | / | /
Oc1ccc(C2C=C(c3ccc(F)cc3)Nc3ncnn32)cc1 (configuration not stated) | 50* | -2 | 40* | / | / | 7 | 4 | 0 | 37* | 46*
COc1ccc2nc(C)cc(NCc3ccc(F)cc3)c2c1 | 24* | -12 | 38* | / | 13 | 22* | 18 | 30* | 45* | 44*
COc1ccccc1Cc1c(-c2ccc(F)cc2)nc2ccc(Cl)cn12 | 0 | / | / | / | / | / | / | / | / | /
CN1CCN(S(=O)(=O)c2cc([N+](=O)[O-])ccc2N/N=C/c2ccc(Cl)cc2)CC1 | 5 | 7 | -1 | -9 | 3 | / | / | / | / | /
Cc1nn(-c2ccccc2)c2c1C(c1ccc([N+](=O)[O-])cc1)N1C(=N2)C(=O)Nc2ccccc21 (configuration not stated) | -4 | 3 | 5 | 5 | -1 | / | / | / | / | /
CC(=O)Nc1ccc(NC(=O)c2ccc(NS(=O)(=O)c3cc(C(C)(C)C)ccc3C)cc2)cc1 | 39* | 0 | 5 | 10 | 2 | / | / | / | -34 | -8
CC(=O)Oc1ccc2cc(-c3nc4ccccc4n3C)c(=O)oc2c1 | 39* | 4 | 22* | 12 | -2 | 15 | 42 | 5 | 38* | 59*

Screening results as filed in PubChem BioAssay.
